This note sets out measurements from PubChem BioAssay.

Molecules are shown by their SMILES.

The test in a line: small-molecule microarray binders of probe aNog, primary screen, biochemical, biotinylated probe, 635/667 nm fluorescence (AID 1115).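 Also: probe is biotinylated aNog protein used at 0.15 µg/mL for 1 h at 4 C; z-score combines 667 nm fluorescence of each spot with its signal to noise.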 As to conditions: higher = more signal.
Turning to `CCCCCCCCCCC(O)C1C=CC2C(=O)N(C)C(=O)C2N1N1CCCCC1` (stereo not given), the composite z-score was determined as 0.715. For the compound `CCCC[C@@H]1C[C@H]1[C@@H](NC(=O)Cc1ccccc1)c1ccc(Cl)cc1`, the composite z-score turned out to be 0.905. As to `CC(C)=CCN(C(=O)C#Cc1ccccc1)[C@H](CO)c1ccccc1`, the composite z-score is -0.302. Take `COc1ccc(NC(=O)O[C@H]2[C@H](OC(=O)Nc3ccc4c(c3)OCO4)[C@H](OC(=O)Nc3ccc4c(c3)OCO4)[C@@H](OC)O[C@@H]2CO)cc1`: the composite z-score was -0.147. The result for `CCCC[C@H]1OB(O)C[C@H]2C1=C(C)C[C@H]1C(=O)C=CC(=O)[C@H]12` reads -0.109. Turning to `CO[C@H]1O[C@H](CO)[C@@H](OC(=O)Nc2ccccc2)[C@@H]2OC(=O)[C@H](Cc3ccccc3)C/C=C/C[C@@H](Cc3ccccc3)C(=O)O[C@@H]12`, the composite z-score was determined as 0.696. The compound `C[C@H]1C2[C@H](Cc3ccccc3)NC(=O)[C@]23C(=O)NCC(=O)N2CCC[C@H]2C(=O)NC/C=C\C/C=C/C3[C@@H]2O[C@]12C` (stereo not given in full) came in with a composite z-score of -0.28. For the compound `[N-]=[N+]=NCc1ccccc1C[C@]1(C(=O)O)COC(c2ccc(OCCCO)cc2)=N1`, the composite z-score was -0.277. `CC(C)CNC(=O)[C@@]1(C)c2ccccc2C(=O)N(Cc2cc(F)cc(C(F)(F)F)c2)[C@H]1c1ccc(CO)cc1` returned a composite z-score of 0.341. With `CN(C)CCCNC(=O)[C@@H]1c2ccccc2C(=O)N(C2Cc3ccccc3C2)[C@H]1c1ccc(CO)cc1`, the composite z-score stood at 0.467. As for `CCN(CC)c1ccc(N2CC=CC34O[C@@H]5C=CCOC(=O)[C@@H]5[C@H]3C(=O)N(CCO)[C@@H]4C2=O)cc1` (stereo not given in full), the figure is -0.338. Regarding `COc1ccccc1CN1C(=O)c2ccccc2[C@@H](C(=O)NCCCN(C)C)[C@@H]1c1ccc(CO)cc1`, the composite z-score is -0.337. The result for `COc1cc(OC)c(C(O)C2C=CC3C(=O)N(c4ccccc4)C(=O)C3N2Nc2ccccc2F)cc1Br` (stereo not given) reads 1.62. Compound `CC(=O)c1ccc(C(O)C2C=CC3C(=O)NC(=O)C3N2Nc2ccc(Cl)cc2Cl)cc1` (stereo not given) yielded a composite z-score of 1.25. Consider `C=CCC(OC(C)=O)[C@@H]1[C@@H](N(Cc2cc3ccccc3o2)C(=O)Cc2ccc(OC)cc2)c2cc(OCCCO)ccc2N1C(=O)Cc1ccc(OC)cc1` (stereo not given in full), for which the composite z-score is -0.303. With `COCCCN1C(=O)[C@@]2(Cc3ccccc31)c1ccccc1C(=O)N(Cc1ccccc1OC)[C@H]2c1ccc(CO)cc1`, the composite z-score stood at 0.417. Regarding `COc1ccc(C#Cc2ccc3c(c2)[C@]2(C(=O)N3)[C@H](C(=O)Nc3nc4ccccc4s3)[C@H]3C(=O)O[C@H](c4ccccc4)[C@H](c4ccccc4)N3[C@@H]2c2ccc(OCCO)cc2)cc1`, the composite z-score was determined as 0.302. For `CC(C)C[C@H]1NC(=O)[C@@H](C)NC(=O)[C@@]23C(=O)N[C@@H](Cc4ccccc4)C2[C@H](C)[C@@]2(C)O[C@H]2C3/C=C/C/C=C\CNC1=O` (stereo not given in full), the composite z-score is -0.205.

Compound `CC(C)C[C@H]1NC(=O)[C@@]23C(=O)N[C@@H](Cc4ccccc4)C2[C@H](C)[C@@]2(C)O[C@H]2C3/C=C/C/C=C\CNC(=O)[C@@H]2CCCN2C1=O` (stereo not given in full) had a composite z-score of 0.283. The compound `COc1ccc(C(O)C2C=CC3C(=O)N(C)C(=O)C3N2Nc2ccc([N+](=O)[O-])cc2[N+](=O)[O-])cc1OCc1ccccc1` (stereo not given) registered a composite z-score of 1.38. Compound `[N-]=[N+]=Nc1ccccc1[C@@H]1OC(c2ccc(OCCCO)cc2)=N[C@]1(Cc1ccccc1)C(N)=O` displayed a composite z-score of -0.0956.

`CN(C)C(=O)[C@@]1(CCS(=O)(=O)c2ccccc2)N=C(c2ccc(OCCCO)cc2)O[C@H]1c1ccccc1N=[N+]=[N-]`: the composite z-score was -0.484. The result for `CN1C(=O)[C@]2(CCC(=O)OC(C)(C)C)N=C(c3ccc(OCCCO)cc3)O[C@@H]2c2ccccc21` reads 0.346; that for `C[N+](C)(C)CCCCCCNC(=O)[C@@H]1C[C@@H]2C(=O)N[C@@H](Cc3ccccc3)C(=O)N2[C@@H]1c1ccc(O)cc1`, 0.0498; that for `CCCC=C(CCC)[C@@H](NS(=O)(=O)c1ccc(Cl)cc1)c1ccccc1`, 1.07. `CO[C@H]1O[C@H](CO)[C@@H](OC(=O)Nc2ccc(C(F)(F)F)cc2)[C@H](OC(=O)Nc2ccccc2-c2ccccc2)[C@@H]1OC(=O)Nc1ccccc1-c1ccccc1`: the composite z-score is 0.977. Take `CC(C)[C@@H](C(=O)O)n1cc(-c2ccccc2)nn1`: the composite z-score is -0.0238. Compound `C=CCNC(=O)[C@@H]1[C@H]2C(=O)O[C@H](c3ccccc3)[C@H](c3ccccc3)N2[C@H](c2ccc(O)cc2)[C@@]12C(=O)Nc1ccc(C#CC3(O)CCCCCC3)cc12` returned a composite z-score of -0.499. As for `O=C1N(CCS(=O)(=O)c2ccccc2)c2ccccc2[C@@H]2OC(c3ccc(OCCCO)cc3)=N[C@]12CCS(=O)(=O)c1ccccc1`, the figure is 0.0373; as for `CCOC(=O)C1=CC[C@@H](c2ccccc2)N(S(=O)(=O)c2ccc(C)cc2)[C@H]1C#N`, -0.59. As to `COc1ccc([Si](C)(C)[C@H]2[C@H](CCO)O[C@@]3(C(=O)N(Cc4ccccc4)c4ccc(N(C=O)c5ccccc5)cc43)[C@@H]2C)cc1`, the composite z-score was -0.352.

`COc1cccc(C[C@H]2C[C@@H](CO[Si](C(C)C)(C(C)C)C(C)C)N3C(=O)[C@@]4(C(C)=O)O[C@@]23[C@@H]2C(=O)N(C)C(=O)[C@@H]24)c1` yielded a composite z-score of 0.0974.

`C=CC[C@@]1(C(=O)O)N=C(c2ccc(OCCCO)cc2)O[C@@H]1c1ccccc1CN=[N+]=[N-]` returned a composite z-score of 0.0139. Take `CCCCNC(=O)c1ccc(C#C[Si](C)(C)C)c(OC(C)=O)c1`: the composite z-score is -0.185.

Compound `C=CCNC(=O)[C@H]1[C@@H]2C(=O)O[C@@H](c3ccccc3)[C@@H](c3ccccc3)N2[C@@H](c2ccc(O)cc2)[C@]12C(=O)Nc1ccc(C#CC3=CCCCC3)cc12` yielded a composite z-score of 0.587.
